# Positions count from the first letter of the chain named.
# Columns and labels:
# Experiment in all cases: yeast three-hybrid, YBZ-1, SC-Leu-His + 0.5 mM 3-AT, 4 days
# Details in all cases: tags: N-Gal4 AD-HA kept; label: inside an RPR1-promoter hybrid RNA with tandem MS2 sites; ssRNA
# PUM1 PUF domain R2-GWD = PUM1 PUF domain R2-GWD (Homo sapiens, UniProt Q14671 828-1176, N899G;Y900W;Q903D)
# Summary of the method: (§1)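 Repeat regions from input (SC-Leu) and selection (SC-Leu-His + 0.5 mM 3-AT) plates were PCR-amplified and Illumina-sequenced after four days of growth. The cells were strain YBZ-1 with a LexA–MS2 coat fusion and a HIS3 reporter, co-expressing Pumilio-1 PUF domain libraries and matching RNA elements from a centromeric plasmid. The interaction score is the log change in variant frequency from input to selection, taken in log2 with a pseudocount of 1 for absent variants.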
# PUM1 PUF domain R4-MPG = PUM1 PUF domain R4-MPG (Homo sapiens, UniProt Q14671 828-1176, N971M;H972P;Q975G)
# Summary of the method: as §1
# PUM1 PUF domain R4-VWK = PUM1 PUF domain R4-VWK (Homo sapiens, UniProt Q14671 828-1176, N971V;H972W;Q975K)
# Summary of the method: as §1
# PUM1 PUF domain R1-TSR = PUM1 PUF domain R1-TSR (Homo sapiens, UniProt Q14671 828-1176, S863T;R864S;Q867R)
# Summary of the method: as §1
# PUM1 PUF domain R6-WYG = target: T1, PUM1 PUF domain R6-WYG (Homo sapiens, UniProt Q14671 828-1176, N1043W;Q1047G)
# T1 sequence: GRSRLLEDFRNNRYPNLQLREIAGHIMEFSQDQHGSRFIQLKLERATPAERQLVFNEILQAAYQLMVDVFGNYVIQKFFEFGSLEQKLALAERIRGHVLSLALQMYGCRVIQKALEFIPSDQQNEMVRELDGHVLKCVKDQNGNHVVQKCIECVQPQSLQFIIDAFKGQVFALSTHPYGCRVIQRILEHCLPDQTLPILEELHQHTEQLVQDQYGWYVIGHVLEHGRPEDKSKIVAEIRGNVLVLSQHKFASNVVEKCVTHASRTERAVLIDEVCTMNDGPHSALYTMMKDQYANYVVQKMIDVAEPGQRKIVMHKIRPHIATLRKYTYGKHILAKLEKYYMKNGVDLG
# Summary of the method: as §1
# PUM1 PUF domain R3-LYG = PUM1 PUF domain R3-LYG (Homo sapiens, UniProt Q14671 828-1176, C935L;R936Y;Q939G)
# Summary of the method: as §1
# PUM1 PUF domain R8-KHS = PUM1 PUF domain R8-KHS (Homo sapiens, UniProt Q14671 828-1176, N1122K;Y1123H;Q1126S)
# Summary of the method: as §1
# PUM1 PUF domain R6-HFW = target: T2, PUM1 PUF domain R6-HFW (Homo sapiens, UniProt Q14671 828-1176, N1043H;Y1044F;Q1047W)
# T2 sequence: T1 sequence with W216H, Y217F, G220W
# Summary of the method: as §1
# PUM1 PUF domain R8-LRR = PUM1 PUF domain R8-LRR (Homo sapiens, UniProt Q14671 828-1176, N1122L;Y1123R;Q1126R)
# Summary of the method: as §1
# PUM1 PUF domain R6-RHG = target: T3, PUM1 PUF domain R6-RHG (Homo sapiens, UniProt Q14671 828-1176, N1043R;Y1044H;Q1047G)
# T3 sequence: T1 sequence with W216R, Y217H
# Summary of the method: as §1
# PUM1 PUF domain R1-QLD = PUM1 PUF domain R1-QLD (Homo sapiens, UniProt Q14671 828-1176, S863Q;R864L;Q867D)
# Summary of the method: as §1
# PUM1 PUF domain R1-RTE = PUM1 PUF domain R1-RTE (Homo sapiens, UniProt Q14671 828-1176, S863R;R864T;Q867E)
# Summary of the method: as §1
# PUM1 PUF domain R5-RSI = PUM1 PUF domain R5-RSI (Homo sapiens, UniProt Q14671 828-1176, C1007R;R1008S;Q1011I)
# Summary of the method: as §1
# PUM1 PUF domain R2-LWM = PUM1 PUF domain R2-LWM (Homo sapiens, UniProt Q14671 828-1176, N899L;Y900W;Q903M)
# Summary of the method: as §1
# PUM1 PUF domain R3-RSC = PUM1 PUF domain R3-RSC (Homo sapiens, UniProt Q14671 828-1176, C935R;R936S;Q939C)
# Summary of the method: as §1
# PUM1 PUF domain R3-MSN = PUM1 PUF domain R3-MSN (Homo sapiens, UniProt Q14671 828-1176, C935M;R936S;Q939N)
# Summary of the method: as §1
# PUM1 PUF domain R6-SWH = target: T4, PUM1 PUF domain R6-SWH (Homo sapiens, UniProt Q14671 828-1176, N1043S;Y1044W;Q1047H)
# T4 sequence: T1 sequence with W216S, Y217W, G220H
# Summary of the method: as §1
# PUM1 PUF domain R5-WWA = PUM1 PUF domain R5-WWA (Homo sapiens, UniProt Q14671 828-1176, C1007W;R1008W;Q1011A)
# Summary of the method: as §1
# PUM1 PUF domain R8-RPR = PUM1 PUF domain R8-RPR (Homo sapiens, UniProt Q14671 828-1176, N1122R;Y1123P;Q1126R)
# Summary of the method: as §1
# PUM1 PUF domain R8-GYK = PUM1 PUF domain R8-GYK (Homo sapiens, UniProt Q14671 828-1176, N1122G;Q1126K)
# Summary of the method: as §1
sequence,measurement,setting,value
GGCUAGAACUAGUGGAUCCCCCGGCGCCCGGCGGCUCGAGCCCGGGUAAGUGUAAAGAGUCUGCAUGCCGCCGGGCGCCAUGCCUGCAGGUCGACUCUAGAAAACAUG,binding signal,PUM1 PUF domain R2-GWD,10.1 log2 enrichment (interaction score)
GGCUAGAACUAGUGGAUCCCCCGGCGCCCGGCGGCUCGAGCCCGGGUAAGUGUACAUAGUCUGCAUGCCGCCGGGCGCCAUGCCUGCAGGUCGACUCUAGAAAACAUG,binding signal,PUM1 PUF domain R4-MPG,2.9 log2 enrichment (interaction score)
same,binding signal,PUM1 PUF domain R4-VWK,5.63 log2 enrichment (interaction score)
GGCUAGAACUAGUGGAUCCCCCGGCGCCCGGCGGCUCGAGCCCGGGUAAGUGUAAAUCGUCUGCAUGCCGCCGGGCGCCAUGCCUGCAGGUCGACUCUAGAAAACAUG,binding signal,PUM1 PUF domain R1-TSR,2.68 log2 enrichment (interaction score)
GGCUAGAACUAGUGGAUCCCCCGGCGCCCGGCGGCUCGAGCCCGGGUAAGUGUAAAUAGUCUGCAUGCCGCCGGGCGCCAUGCCUGCAGGUCGACUCUAGAAAACAUG,binding signal,PUM1 PUF domain R6-WYG,3.19 log2 enrichment (interaction score)
same,binding signal,PUM1 PUF domain R2-GWD,1.77 log2 enrichment (interaction score)
same,binding signal,PUM1 PUF domain R3-LYG,2.65 log2 enrichment (interaction score)
same,binding signal,PUM1 PUF domain R8-KHS,4.58 log2 enrichment (interaction score)
same,binding signal,PUM1 PUF domain R6-HFW,3.2 log2 enrichment (interaction score)
same,binding signal,PUM1 PUF domain R8-LRR,2.35 log2 enrichment (interaction score)
same,binding signal,PUM1 PUF domain R6-RHG,2.33 log2 enrichment (interaction score)
GGCUAGAACUAGUGGAUCCCCCGGCGCCCGGCGGCUCGAGCCCGGGUAAGUGUAAAUUGUCUGCAUGCCGCCGGGCGCCAUGCCUGCAGGUCGACUCUAGAAAACAUG,binding signal,PUM1 PUF domain R1-TSR,0.81 log2 enrichment (interaction score)
same,binding signal,PUM1 PUF domain R1-QLD,4.86 log2 enrichment (interaction score)
same,binding signal,PUM1 PUF domain R1-RTE,2.65 log2 enrichment (interaction score)
GGCUAGAACUAGUGGAUCCCCCGGCGCCCGGCGGCUCGAGCCCGGGUAAGUGUUAAUAGUCUGCAUGCCGCCGGGCGCCAUGCCUGCAGGUCGACUCUAGAAAACAUG,binding signal,PUM1 PUF domain R5-RSI,3 log2 enrichment (interaction score)
GGCUAGAACUAGUGGAUCCCCCGGCGCCCGGCGGCUCGAGCCCGGGUAAGUGUAAAAAGUCUGCAUGCCGCCGGGCGCCAUGCCUGCAGGUCGACUCUAGAAAACAUG,binding signal,PUM1 PUF domain R2-GWD,3.74 log2 enrichment (interaction score)
same,binding signal,PUM1 PUF domain R2-LWM,7 log2 enrichment (interaction score)
GGCUAGAACUAGUGGAUCCCCCGGCGCCCGGCGGCUCGAGCCCGGGUAAGUGUAUAUAGUCUGCAUGCCGCCGGGCGCCAUGCCUGCAGGUCGACUCUAGAAAACAUG,binding signal,PUM1 PUF domain R4-MPG,2.39 log2 enrichment (interaction score)
GGCUAGAACUAGUGGAUCCCCCGGCGCCCGGCGGCUCGAGCCCGGGUAAGUGUAAUUAGUCUGCAUGCCGCCGGGCGCCAUGCCUGCAGGUCGACUCUAGAAAACAUG,binding signal,PUM1 PUF domain R3-LYG,4.62 log2 enrichment (interaction score)
same,binding signal,PUM1 PUF domain R3-RSC,3.04 log2 enrichment (interaction score)
GGCUAGAACUAGUGGAUCCCCCGGCGCCCGGCGGCUCGAGCCCGGGUAAGUGUAAGUAGUCUGCAUGCCGCCGGGCGCCAUGCCUGCAGGUCGACUCUAGAAAACAUG,binding signal,PUM1 PUF domain R3-LYG,6.19 log2 enrichment (interaction score)
same,binding signal,PUM1 PUF domain R3-MSN,2.68 log2 enrichment (interaction score)
GGCUAGAACUAGUGGAUCCCCCGGCGCCCGGCGGCUCGAGCCCGGGUAAGUGUCAAUAGUCUGCAUGCCGCCGGGCGCCAUGCCUGCAGGUCGACUCUAGAAAACAUG,binding signal,PUM1 PUF domain R5-RSI,2.24 log2 enrichment (interaction score)
GGCUAGAACUAGUGGAUCCCCCGGCGCCCGGCGGCUCGAGCCCGGGUAAGUGAAAAUAGUCUGCAUGCCGCCGGGCGCCAUGCCUGCAGGUCGACUCUAGAAAACAUG,binding signal,PUM1 PUF domain R6-SWH,2.64 log2 enrichment (interaction score)
GGCUAGAACUAGUGGAUCCCCCGGCGCCCGGCGGCUCGAGCCCGGGUAAGUGUGAAUAGUCUGCAUGCCGCCGGGCGCCAUGCCUGCAGGUCGACUCUAGAAAACAUG,binding signal,PUM1 PUF domain R5-WWA,2.58 log2 enrichment (interaction score)
GGCUAGAACUAGUGGAUCCCCCGGCGCCCGGCGGCUCGAGCCCGGGUAAGCGUAAAUAGUCUGCAUGCCGCCGGGCGCCAUGCCUGCAGGUCGACUCUAGAAAACAUG,binding signal,PUM1 PUF domain R8-LRR,3.25 log2 enrichment (interaction score)
same,binding signal,PUM1 PUF domain R8-RPR,2.38 log2 enrichment (interaction score)
same,binding signal,PUM1 PUF domain R8-GYK,4.76 log2 enrichment (interaction score)
GGCUAGAACUAGUGGAUCCCCCGGCGCCCGGCGGCUCGAGCCCGGGUAAGUGUAAAUGGUCUGCAUGCCGCCGGGCGCCAUGCCUGCAGGUCGACUCUAGAAAACAUG,binding signal,PUM1 PUF domain R1-RTE,0.93 log2 enrichment (interaction score)
